Assay results reported in PubChem BioAssay AID1645855 (Buhrlage Lab, Dana-Farber Cancer Institute and Novartis …, 2021).
Hit rate of the full screen: of about 47,000 compounds, about 3,100 (6.6%) were called active. Many of the other results were omitted from the sample, so actives are more common in it than they were. A number with no mark means an inactive call. Rule as the data show it: active = inhibition above about 30%; inactive = the rest.

target: Ubiquitin carboxyl-terminal hydrolase 17-like protein 5 (Homo sapiens) (UniProt A8MUK1); experiment: inhibitors of human USP17 deubiquitinase (AID 1645855); conditions: purified USP17, Ub-rhodamine cleavage fluorescence, 3 h; at 50 µM; active compounds read high
Sequence (A8MUK1 whole entry, looked up): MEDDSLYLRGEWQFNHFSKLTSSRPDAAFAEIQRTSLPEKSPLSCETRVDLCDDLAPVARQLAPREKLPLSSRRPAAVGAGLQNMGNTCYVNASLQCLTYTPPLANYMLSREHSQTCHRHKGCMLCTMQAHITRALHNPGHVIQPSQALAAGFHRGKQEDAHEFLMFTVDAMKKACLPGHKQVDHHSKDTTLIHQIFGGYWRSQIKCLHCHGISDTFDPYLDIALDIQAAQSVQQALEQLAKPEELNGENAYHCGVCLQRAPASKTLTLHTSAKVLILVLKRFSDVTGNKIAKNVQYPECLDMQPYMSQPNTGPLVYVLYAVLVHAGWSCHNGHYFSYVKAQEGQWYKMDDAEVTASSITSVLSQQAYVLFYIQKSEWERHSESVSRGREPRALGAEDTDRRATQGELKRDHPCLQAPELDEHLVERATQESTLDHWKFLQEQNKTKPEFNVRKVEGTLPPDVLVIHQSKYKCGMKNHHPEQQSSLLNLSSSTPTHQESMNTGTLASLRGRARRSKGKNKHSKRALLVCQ

| SMILES | inhibition |
| --- | --- |
| Nn1c(SCC(=O)Nc2ccccc2F)nnc1-c1n[nH]c2c1CCC2 | 41.7% (active) |
| O=C(C1CCN(S(=O)(=O)c2ccc(Cl)cc2)CC1)N1CC[C@@]2(O)CCCC[C@H]2C1 | -1.48% |
| CCOc1ccc2[nH]c3c(=O)n(Cc4cccnc4)cnc3c2c1 | 25.4% |
| COC(=O)c1cccc(Nc2c(-c3ccccc3)nc3cnc(Br)cn23)c1 | -68.2% |
| CN(c1ccccc1)c1nc(=O)n(CC(=O)Nc2ccc3c(c2)OCCO3)c2ccccc12 | 54% (active) |
| CC(C)=CCC(O)C1=CC(=O)c2c(O)ccc(O)c2C1=O (stereo not drawn) | 95.2% (active) |
| COc1cccc(CC2(NC(=O)c3ccccc3)N=C3C=CC=CN3C2=O)c1OC (stereo not drawn) | 16.5% |
| Cc1ccc(S(=O)(=O)CC(=O)Nc2sc(C)c(C)c2C(N)=O)cc1 | -27.2% |
| CC(C)Cc1noc(CN2CCC3(CC2)CC3c2nnc(-c3cccc(F)c3)o2)n1 (stereo not drawn) | 0.0905% |
| Cc1oc(-c2ccccc2Cl)cc1C(=O)Nc1ccc(F)cc1 | -7.25% |
| O=C(Nc1ccc2cn[nH]c2c1)c1cnn(-c2ccccc2)n1 | 38.2% (active) |
| COc1cccc(N2CCN(C(=O)Nc3ccc4c(c3)NC(=O)CO4)CC2)c1 | 45% (active) |
| CC(=O)Nc1ccc(C(=O)CSc2nc3ccc(C)cc3[nH]2)cc1 | 12.1% |
| CNc1nc2c(c(=O)n1-c1ccccc1)CN(C(=O)c1ccc3ccccc3c1)CC2 | 1.41% |
| Cc1nn(C)cc1C(=O)Nc1cnn(C)c1C(N)=O | 5.15% |
| COc1ccccc1C(=O)Nc1cccn2nc(C3CCC3)nc12 | 2.42% |
| CCCc1cc(=O)oc2cc(OC(=O)C3CCN(C(=O)c4ccc(Cl)cc4)CC3)ccc12 | 10.2% |
| Cn1c(=O)n(CCCO)c(=O)c2c1nc1n2CCCN1c1ccccc1 | 9.32% |
| O=C(NCC1CC1)c1nc(-c2ccc3[nH]ccc3c2)no1 | -9.5% |
| CC(C)c1ccc(OCC(=O)NCc2nnnn2-c2ccc(Cl)cc2)cc1 | 11.8% |

| SMILES | inhibition |
| --- | --- |
| Cn1nccc1-c1cccc(-c2noc(-c3ccoc3)n2)c1 | -3.53% |
| O=C(NCc1ccccc1)c1c(O)c2cnn(Cc3ccccc3)c2[nH]c1=O | 33.7% (active) |
| COc1ccc(-c2[nH]c3ccccc3c2SCCNC(=O)c2ccc(S(=O)(=O)N3CCOCC3)cc2)cc1 | 56.7% (active) |
| O=C(Cn1cc(S(=O)(=O)Cc2ccccc2F)c2ccccc21)N1CCCCCC1 | -0.288% |
| O=c1c2ccccc2ncn1Cc1noc(-c2ccccc2F)n1 | -0.0976% |
| Cc1nnc(C(=O)Nc2ccc(C(=O)NCc3ccccc3C)cc2)s1 | 68.1% (active) |
| O=C(NCC(c1ccccc1)N1CCCCC1)c1cc(-c2cccs2)on1 (stereo not drawn) | -11.5% |
| CN1C[C@@H](NC(=O)c2ccc(F)cc2)C[C@H]1c1nc(-c2cccnc2)no1 | -2.42% |
| COc1ccccc1NC(=O)C1=C(C)Nc2ncnn2C1c1ccc(C)o1 (stereo not drawn) | 0.179% |
| COc1ccc(-c2nnc(-c3cccc(S(=O)(=O)N4CCCC4)c3)o2)cc1 | 13.3% |
| Cc1cnc(N2CCC3(CC2)[C@@H]2CN(Cc4cccnc4)C[C@@H]2C(=O)N3C)nc1 | -34.9% |
| CSc1nc2c(c(Nc3ccc(C(C)=O)cc3)n1)CCC2 | 61% (active) |
| COc1ccc(-c2cc(C(=O)Nc3cccc(C)c3C)c3ccccc3n2)cc1OC | -1.61% |
| CC(C)c1ccc(NC(=O)CCC(=O)N(c2ccccc2)c2ccccc2)cc1 | 6.5% |
| CCOc1ccccc1NC(=O)COc1cccc2c1OC(C)(C)C2 | 8.61% |
| CCn1c(SCc2cccc(C)c2)nnc1-c1cnccn1 | 10.7% |
| Cc1cccc(NC(=O)c2csc(-c3cn(C)c4ncccc34)n2)c1 | 2.63% |
| N#Cc1ccc(Oc2ncnc3ccccc23)cc1 | 4.86% |
| CCOc1ccccc1NC(=O)Nc1cc(-c2nc3ccccc3o2)ccc1OC | 57.1% (active) |
| COC(=O)c1ccc(CN2CCN(c3cnn4cnnc4c3)CC2)cc1 | 0.152% |

| SMILES | inhibition |
| --- | --- |
| N#Cc1ccccc1NC(=O)c1cccc2c1SCCC2=O | 8.87% |
| CNc1nc(C2CCCN(C)C2)nc2c1CCN(C(=O)Cc1c[nH]c3ccccc13)C2 (stereo not drawn) | -1.33% |
| CCN1CCN(c2cc(C)c3cc(NC(=O)c4cccnc4)ccc3n2)CC1 | -9.13% |
| COc1cccc(O[C@@H]2C[C@@H](NC(=O)c3ccnn3C)[C@H](N3CCCC3)[C@H]2O)c1 | -13.7% |
| Cc1nn(-c2ccc(F)cc2F)c2c1C(C(=O)c1ccc3c(c1)OCO3)CC(=O)N2 (stereo not drawn) | 9.19% |
| CN1CCN(c2nc3c(s2)CN(C(=O)c2ccccc2)CC3)CC1 | -15.2% |
| CN(C)CCO[C@H]1CN(C(=O)c2cccnc2)[C@@H]2CCCO[C@H]12 | -13.9% |
| O=C(CCc1nnc2n(CCc3ccccc3)c(=O)c3ccccc3n12)NCCN1CCCC1 | 13.7% |
| CC(Oc1ccc2c3c(c(=O)oc2c1)CCC3)C(=O)NCC(=O)N1CC[C@@]2(O)CCCC[C@H]2C1 (stereo partly drawn) | 10.3% |
| CCn1c(=O)c(CCC(=O)N2CCN(c3ccccc3)CC2)nc2c(C)nn(-c3ccccc3)c21 | 5.12% |
| O=C1NC2(CCN(C(=O)Cc3ccccc3)CC2)Nc2cc(Cl)ccc21 | -2.47% |
| CCOc1nc(-c2ccc(Cl)cc2Cl)nc2ccccc12 | 9.99% |
| COc1ccc(OC)c(CNC(=O)c2nnc(C(=O)Nc3ccc(F)cc3)s2)c1 | 14.8% |
| CCS(=O)(=O)c1cccc(C(=O)Nc2c(C(N)=O)oc3ccccc23)c1 | 41.9% (active) |
| Cc1ccc2cc(CNc3ccccc3)c(=O)n(CC(=O)Nc3ccccc3C)c2c1 | 84.2% (active) |
| Cc1nc2ccccc2c(=O)n1CC(=O)N1CCCc2ccccc21 | 4.34% |
| CS(=O)(=O)Nc1cccc(C#CCN)c1 | -24.2% |
| Cc1ccc(-c2nc3c4c(C)c(C)n(-c5cccnc5)c4ncn3n2)cc1 | 17% |
